According to PubChem BioAssay AID2669 (National Center for Advancing Translational Sciences (NCATS), 2010):
Inconclusive results are not listed. Active and inactive are the calls of the source. The call rests on the fitted dose curve; in most records, active means well fitted inhibition curve with a large enough effect; inconclusive means small, poorly fitted or top-dose-only effect, or effect the other way; inactive means flat fitted curve, though single readings scatter.

Experiment: qHTS Assay Multiplex Screening to Identify Dual Action Probes in a Cell Model of Huntington: Cytoprotection (Protease relase)
Conditions: PC12 HttQ103 cells, Cytotox-Glo protease release, 40 h; series mostly up to 46.1 µM; activity change, negative = inhibition: at the top concentration
Method in brief: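 Inducible PC12 line expressing HTT exon 1 (Q103)-GFP, induced with 100 nM tebufenozide (final) and treated with compounds. Cytoprotection read as released protease activity by Cytotox-Glo luminescence.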

Row | Compound | activity change, negative = inhibition | Potency
1 | c1csc(-c2cn3c(n2)SCC3)c1 | -24.7% (inactive) | 
2 | COc1cc(NC(=O)COC(=O)[C@@H]2CCCN2S(=O)(=O)c2ccc(Cl)cc2)cc(OC)c1OC | 11.8% (inactive) | 
3 | CN1C(=O)NC(NC(=O)c2cccs2)(C(F)(F)F)C1=O (configuration not stated) | -6.9% (inactive) | 
4 | Cn1nnnc1Sc1ncnc2scc(-c3ccc(C(F)(F)F)cc3)c12 |  | 12.6 µM (active)
5 | CCCCCCCCNc1ncnc2ccccc12 | 27% (inactive) | 
6 | CCC(=O)O[C@]1(C(=O)CCl)[C@@H](C)C[C@H]2[C@@H]3CCC4=CC(=O)C=C[C@]4(C)[C@@]3(F)[C@@H](O)C[C@@]21C | 2.63% (inactive) | 
7 | CCC(=O)OCCCCCCOc1ccc(C(=O)O)cc1 |  | 0.891 µM (active)
8 | O=C(N/N=C/c1ccc(O)c(O)c1)c1ccc(CSc2cccc3cccnc23)cc1 |  | 8.91 µM (active)
9 | O=C(CN1CCN(c2ccccn2)CC1)NC1CCCC1 | -1.64% (inactive) | 
10 | CCc1nc(SCC(=O)Nc2nc3c(s2)CCCC3)c2ccccc2n1 | -52.8% (inactive) | 
11 | COC(=O)c1ccc(NC(=O)CN2C(=O)CSC2=O)cc1 | -28.9% (inactive) | 
12 | NC(=O)c1sc2nccc(Nc3ccccc3)c2c1N | -13.6% (inactive) | 
13 | COc1cccc(C(=O)Nc2ccc(F)c(F)c2F)c1 |  | 7.08 µM (active)
14 | COc1cc(-c2nc(S(=O)(=O)c3ccc(C)cc3)c(N(C)C)o2)cc(OC)c1OC | 23.5% (inactive) | 
15 | C=C1CCC2[C@](C)(CO)[C@H](O)CC[C@@]2(C)[C@@H]1C/C=C1/C(=O)OC[C@H]1O (some centres not stated) | 3.85% (inactive) | 
16 | COc1ccc2cc3cc(C(=O)N4CCN(c5ccccc5)CC4)oc3nc2c1 |  | 2.24 µM (active)
17 | NCCCCCc1cnc[nH]1 | 5.49% (inactive) | 
18 | CN1C(=O)C2(c3ccccc31)C1CCCC=C1C(C#N)=C(N)C2(C#N)C#N (configuration not stated) | -0.874% (inactive) | 
19 | Cn1nnnc1Sc1ncnc2scc(-c3ccccc3S(C)(=O)=O)c12 | -11.7% (inactive) | 
20 | CCc1nc(SCC(=O)N2CCCC2)c2ccccc2n1 | -6.46% (inactive) | 
21 | Cc1ccc(S(=O)(=O)CCc2nc3ccccc3n2CCC#N)cc1 |  | 25.1 µM (active)
22 | CC(C(=O)O)c1ccc(N2Cc3ccccc3C2=O)cc1 (configuration not stated) |  | 2.24 µM (active)
